Assay results published in PubChem BioAssay (EPA / NIEHS).
Results filed as inconclusive are left out. Active and inactive are the calls of the source. Rule for the calls, unless noted: active = hit-call score of the fitted dose curve at least 0.9, where 1 is the maximum; inactive = score below 0.9.

Legend:
[1] = ATG_DR4_LXR_CIS: Attagene CIS-FACTORIAL HepG2 Assay for human Liver X Receptor (LXR), DR4 submotif (AID 2282929); settings: HepG2 Attagene DR4 cis-reporter, mRNA transcription; actives raise or lower the signal
Procedure, shortened: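 DR4 cis-reporter in HepG2, 24 h exposure. Detection: RT-PCR, 6-FAM labelling, CE fragment analysis. Endpoint fitted bidirectionally, DMSO = baseline.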

[2] = biological target: Aryl hydrocarbon receptor (Homo sapiens) (UniProt P35869); assay: ATG_Ahr_CIS: Attagene CIS-FACTORIAL HepG2 Assay for human Aryl Hydrocarbon Receptor (Ahr) (AID 2282930); settings: HepG2 AhR cis-factorial reporter transcription; actives raise or lower the signal
Sequence of Aryl hydrocarbon receptor (Homo sapiens) (P35869 whole entry, looked up): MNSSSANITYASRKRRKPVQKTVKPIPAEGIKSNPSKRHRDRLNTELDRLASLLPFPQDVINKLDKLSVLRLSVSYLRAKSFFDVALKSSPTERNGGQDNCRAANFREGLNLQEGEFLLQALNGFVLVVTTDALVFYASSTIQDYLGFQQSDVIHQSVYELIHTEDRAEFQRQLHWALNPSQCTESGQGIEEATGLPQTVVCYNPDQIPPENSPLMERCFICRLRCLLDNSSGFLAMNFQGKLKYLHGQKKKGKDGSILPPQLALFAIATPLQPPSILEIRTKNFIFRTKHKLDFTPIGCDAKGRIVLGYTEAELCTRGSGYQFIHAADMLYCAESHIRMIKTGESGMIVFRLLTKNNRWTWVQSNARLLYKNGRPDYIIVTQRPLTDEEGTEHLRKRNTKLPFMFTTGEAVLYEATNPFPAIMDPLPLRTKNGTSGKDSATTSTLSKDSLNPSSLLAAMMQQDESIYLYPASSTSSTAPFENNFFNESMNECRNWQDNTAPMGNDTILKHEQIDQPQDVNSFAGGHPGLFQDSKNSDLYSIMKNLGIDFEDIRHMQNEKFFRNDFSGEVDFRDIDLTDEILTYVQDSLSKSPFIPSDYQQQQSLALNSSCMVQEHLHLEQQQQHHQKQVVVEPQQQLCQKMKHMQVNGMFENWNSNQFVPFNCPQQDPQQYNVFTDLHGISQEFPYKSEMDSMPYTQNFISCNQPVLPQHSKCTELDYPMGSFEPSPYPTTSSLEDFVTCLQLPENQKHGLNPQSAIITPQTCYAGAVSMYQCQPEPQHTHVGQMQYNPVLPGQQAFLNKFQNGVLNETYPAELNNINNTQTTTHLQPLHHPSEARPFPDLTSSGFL
Procedure, shortened: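 Transient MRTU transfection of HepG2 → 24 h compound exposure → total RNA, oligo(dT) RT → PCR, 6-FAM extension, HpaI cut → CE fluorescence. DMSO = baseline; bidirectional curve fit.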

[3] = ATG_GRE_CIS: Attagene CIS-FACTORIAL HepG2 Assay for human Glucocorticoid Response Elements (GRE) (AID 2282947); settings: HepG2 GRE cis-reporter, Attagene multiplex mRNA; actives raise or lower the signal
Procedure, shortened: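 Multiplexed cis-reporter mRNA induction, HepG2, 24 h post-dose. RT-PCR, FAM-labelled, HpaI-digested amplicons by CE. Bidirectional fit vs DMSO.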

[4] = ATG_PXRE_CIS: Attagene CIS-FACTORIAL HepG2 Assay for human Pregnane X Receptor Element (PXRE) (AID 2282957); settings: HepG2 Attagene CIS-FACTORIAL PXRE reporter, mRNA; actives raise or lower the signal
Procedure, shortened: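 Using HepG2 transfected with multiple reporter transcription units, endogenous factor-driven transcription was scored as reporter mRNA after 24 h exposure.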

[5] = ATG_PPRE_CIS: Attagene CIS-FACTORIAL HepG2 Assay for human Peroxisome Proliferator-activated Response Element (PPRE) (AID 2282958); settings: HepG2 PPRE cis-element reporter, Attagene transcription factor profiling; actives raise or lower the signal
Procedure, shortened: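 Measured endpoint: PPRE-controlled reporter mRNA, detected by RT-PCR and capillary electrophoresis fluorescence, from transiently transfected HepG2 cells 24 h after dosing. Curves fitted in both directions using DMSO baseline.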

[6] = ATG_TCF_b_cat_CIS: Attagene CIS-FACTORIAL HepG2 Assay for human T-Cell-Factor with beta-catenin (TCF/b-cat) (AID 2282965); settings: HepG2 TCF/beta-catenin cis-reporter transcription, actives raise or lower the signal
Procedure, shortened: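 Endogenous transcription factor activity is captured through cis-promoter reporter constructs transiently introduced into human HepG2 liver cells. Induced reporter mRNA is measured after 24 h and fitted bidirectionally relative to DMSO.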

[7] = biological target: X-box-binding protein 1 (Homo sapiens) (UniProt P17861); assay: ATG_Xbp1_CIS: Attagene CIS-FACTORIAL HepG2 Assay for human X-box Binding Protein 1 (XBP1) (AID 2282972); settings: HepG2 XBP1 cis-element reporter, Attagene multiplex; actives raise or lower the signal
Sequence of X-box-binding protein 1 (Homo sapiens) (P17861 whole entry, looked up): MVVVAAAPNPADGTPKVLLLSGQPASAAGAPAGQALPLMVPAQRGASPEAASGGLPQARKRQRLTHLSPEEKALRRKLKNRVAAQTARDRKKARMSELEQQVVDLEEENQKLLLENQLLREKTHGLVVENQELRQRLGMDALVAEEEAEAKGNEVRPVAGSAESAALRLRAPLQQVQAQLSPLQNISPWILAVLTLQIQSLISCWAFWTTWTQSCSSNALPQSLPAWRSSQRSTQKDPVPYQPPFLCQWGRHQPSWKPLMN
Procedure, shortened: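 Changes in reporter transcript abundance, read by RT-PCR and capillary electrophoresis, reflect endogenous transcription factor activity. Transfected HepG2 cells received compound for 24 hours; DMSO defined baseline for bidirectional analysis.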

[8] = ATG_M_06_TRANS: Attagene TRANS-FACTORIAL HepG2 Assay for M06 Transcription Factor (Internal Marker) (AID 2282983; active = hit-call score of the fitted dose curve at least 0.9, where 1 is the maximum;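 note: reporter transcript level by RT-PCR then capillary electrophoresis fluorescence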); settings: HepG2 Attagene TRANS M06 internal marker reporter
Procedure, shortened: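 Background control endpoint: reporter mRNA from transiently transfected HepG2 after 24 h dosing, detected by RT-PCR with capillary electrophoresis fluorescence. Analysed for gain versus DMSO.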

[9] = biological target: Myc proto-oncogene protein (Homo sapiens) (UniProt P01106); assay: ATG_Myc_CIS: Attagene CIS-FACTORIAL HepG2 Assay for human Myelocytomatosis (Myc) Proto-Oncogene Transcription Factor (AID 2282990); settings: HepG2, Attagene cis-reporter transcription factor activity; actives raise or lower the signal
Sequence of Myc proto-oncogene protein (Homo sapiens) (P01106 whole entry, looked up): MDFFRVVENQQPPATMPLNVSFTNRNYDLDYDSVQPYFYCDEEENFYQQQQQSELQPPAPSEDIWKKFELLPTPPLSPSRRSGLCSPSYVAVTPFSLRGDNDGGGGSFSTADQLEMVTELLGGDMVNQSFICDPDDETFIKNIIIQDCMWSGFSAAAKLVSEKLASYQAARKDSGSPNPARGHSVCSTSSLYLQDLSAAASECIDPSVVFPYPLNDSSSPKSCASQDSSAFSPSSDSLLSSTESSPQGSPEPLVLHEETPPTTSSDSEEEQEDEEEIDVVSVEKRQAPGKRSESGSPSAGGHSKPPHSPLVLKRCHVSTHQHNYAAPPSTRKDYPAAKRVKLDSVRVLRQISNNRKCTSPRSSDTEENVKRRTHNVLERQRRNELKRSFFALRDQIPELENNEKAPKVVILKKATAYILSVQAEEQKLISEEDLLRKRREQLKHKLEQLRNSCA
Procedure, shortened: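 HepG2, transient MRTU transfection (cis promoters, endogenous TFs); 24 h dosing; TriZol RNA → oligo(dT) RT → PCR → 6-FAM primer extension → HpaI cut → CE. Bidirectional fit vs DMSO.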

[10] = biological target: Nuclear receptor subfamily 1 group I member 2 (Homo sapiens) (UniProt O75469); assay: ATG_PXR_TRANS: Attagene TRANS-FACTORIAL HepG2 Assay for human Pregnane X Receptor (PXR) (AID 2283008; active = hit-call score of the fitted dose curve at least 0.9, where 1 is the maximum)
Sequence of Nuclear receptor subfamily 1 group I member 2 (Homo sapiens) (O75469 whole entry, looked up, the tested form may be a part): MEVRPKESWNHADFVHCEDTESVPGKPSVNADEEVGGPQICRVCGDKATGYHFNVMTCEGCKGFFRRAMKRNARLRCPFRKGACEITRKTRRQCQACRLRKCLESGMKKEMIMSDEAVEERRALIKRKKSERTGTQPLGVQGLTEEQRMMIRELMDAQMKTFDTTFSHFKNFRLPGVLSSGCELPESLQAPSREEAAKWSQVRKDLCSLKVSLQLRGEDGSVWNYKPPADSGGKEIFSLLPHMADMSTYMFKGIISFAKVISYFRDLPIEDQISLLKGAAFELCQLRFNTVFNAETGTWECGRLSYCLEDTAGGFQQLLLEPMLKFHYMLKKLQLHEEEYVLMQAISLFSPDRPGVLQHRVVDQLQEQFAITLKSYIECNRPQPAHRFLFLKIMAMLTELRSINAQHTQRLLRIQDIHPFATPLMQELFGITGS
Procedure, shortened: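 Multiplexed TRANS reporter panel in HepG2; this component tracks PXR-Gal4-driven reporter mRNA after 24 h dosing, measured by RT-PCR with capillary electrophoresis fluorescence, fitted against DMSO.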

[11] = biological target: human Retinoid X Receptor beta (RXRb), RXRB (gene 6257) (UniProt P28702); assay: ATG_RXRb_TRANS: Attagene TRANS-FACTORIAL HepG2 Assay for human Retinoid X Receptor beta (RXRb) (AID 2283013; active = hit-call score of the fitted dose curve at least 0.9, where 1 is the maximum)
Sequence of human Retinoid X Receptor beta (RXRb), RXRB (gene 6257) (P28702 whole entry, looked up, the tested form may be a part): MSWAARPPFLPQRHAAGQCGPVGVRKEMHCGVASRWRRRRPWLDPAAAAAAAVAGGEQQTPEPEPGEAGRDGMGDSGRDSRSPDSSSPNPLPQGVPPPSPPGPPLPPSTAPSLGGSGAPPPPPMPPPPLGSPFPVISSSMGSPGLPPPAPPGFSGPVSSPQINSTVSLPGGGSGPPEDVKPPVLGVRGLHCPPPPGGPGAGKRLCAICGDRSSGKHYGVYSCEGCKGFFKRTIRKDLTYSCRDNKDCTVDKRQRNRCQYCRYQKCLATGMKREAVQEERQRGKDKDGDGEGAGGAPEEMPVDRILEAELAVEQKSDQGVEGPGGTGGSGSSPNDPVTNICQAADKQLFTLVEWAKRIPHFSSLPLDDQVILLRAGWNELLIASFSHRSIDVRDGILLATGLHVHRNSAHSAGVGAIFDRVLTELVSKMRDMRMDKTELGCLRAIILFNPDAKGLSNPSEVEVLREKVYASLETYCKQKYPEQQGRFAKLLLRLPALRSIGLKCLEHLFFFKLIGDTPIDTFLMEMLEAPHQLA
Procedure, shortened: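 Read-out: reporter mRNA induction via RT-PCR plus capillary electrophoresis fluorescence, analysed as signal increase relative to DMSO. Cells were human HepG2, transiently transfected with GAL4-UAS reporter constructs and chimeric receptor-Gal4 fusions, dosed for 24 h.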

[12] = ATG_PBREM_CIS: Attagene CIS-FACTORIAL HepG2 Assay for human Phenobarbital-responsive Enhancer Module (PBREM) (AID 2282955); settings: HepG2 PBREM cis-reporter, Attagene multiplexed transcription; actives raise or lower the signal
Procedure, shortened: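 Transfected liver-derived HepG2 cells exposed 24 h; PBREM reporter transcript quantified via RT-PCR and capillary electrophoresis, with activity in either direction referenced to DMSO.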

[13] = ATG_SREBP_CIS: Attagene CIS-FACTORIAL HepG2 Assay for human Sterol Regulatory Element Binding (SREBP) (AID 2282962); settings: HepG2 Attagene cis-factorial SREBP reporter, mRNA; actives raise or lower the signal
Procedure, shortened: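 In this cis-format assay, HepG2 liver cells express reporters controlled by promoter elements responsive to native transcription factors. Exposure lasts 24 h; reporter mRNA fluorescence from capillary electrophoresis gives the signal, fitted bidirectionally against DMSO.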

[14] = ATG_M_19_TRANS: Attagene TRANS-FACTORIAL HepG2 Assay for M19 Transcription Factor (Internal Marker) (AID 2282974; active = hit-call score of the fitted dose curve at least 0.9, where 1 is the maximum); settings: HepG2 Attagene TRANS-FACTORIAL M19 internal marker reporter
Procedure, shortened: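 Using RT-PCR and capillary electrophoresis, reporter mRNA from transiently transfected human HepG2 cells was quantified following 24 h exposure; activity was fitted in the positive direction against DMSO.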

[15] = biological target: Nuclear receptor subfamily 4 group A member 2 (Homo sapiens) (UniProt P43354); assay: ATG_NURR1_TRANS: Attagene TRANS-FACTORIAL HepG2 Assay for human Nuclear Receptor Related Protein 1 (NURR1) (AID 2282985; active = hit-call score of the fitted dose curve at least 0.9, where 1 is the maximum); settings: HepG2 Attagene TRANS reporter, mRNA readout
Sequence of Nuclear receptor subfamily 4 group A member 2 (Homo sapiens) (P43354 whole entry, looked up, the tested form may be a part): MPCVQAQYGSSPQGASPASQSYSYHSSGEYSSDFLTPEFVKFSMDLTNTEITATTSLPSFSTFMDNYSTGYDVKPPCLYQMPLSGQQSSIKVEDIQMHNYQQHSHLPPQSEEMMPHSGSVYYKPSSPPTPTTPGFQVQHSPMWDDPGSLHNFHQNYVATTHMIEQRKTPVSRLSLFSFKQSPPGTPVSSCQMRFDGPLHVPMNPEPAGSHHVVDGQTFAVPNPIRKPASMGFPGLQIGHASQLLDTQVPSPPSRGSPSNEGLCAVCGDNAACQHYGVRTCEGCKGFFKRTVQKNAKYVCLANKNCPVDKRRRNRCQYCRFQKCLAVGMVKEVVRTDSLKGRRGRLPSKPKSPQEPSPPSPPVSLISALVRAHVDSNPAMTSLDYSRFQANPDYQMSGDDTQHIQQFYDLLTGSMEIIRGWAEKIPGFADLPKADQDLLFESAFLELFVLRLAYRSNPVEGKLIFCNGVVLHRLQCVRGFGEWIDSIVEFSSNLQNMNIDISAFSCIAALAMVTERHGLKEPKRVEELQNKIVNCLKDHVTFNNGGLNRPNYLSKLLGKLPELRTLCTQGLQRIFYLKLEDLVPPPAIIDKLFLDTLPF
Procedure, shortened: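 Measures transcriptional activation by an exogenous NR-Gal4 chimera in transfected HepG2 liver cells. After 24 h, reporter RNA is reverse-transcribed, amplified and resolved by capillary electrophoresis; DMSO defines baseline.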

[16] = ATG_GAL4_TRANS: Attagene TRANS-FACTORIAL HepG2 Assay for GAL4 (Internal Marker) (AID 2282976; active = hit-call score of the fitted dose curve at least 0.9, where 1 is the maximum); settings: HepG2 Attagene TRANS GAL4 internal marker reporter
Procedure, shortened: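 First, HepG2 cells were transfected with reporter units under GAL4-UAS control. Next, they were treated with chemical for 24 h. Finally, RNA was reverse-transcribed, PCR-amplified, FAM-labelled and resolved by capillary electrophoresis, with induction scored against DMSO.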

[17] = biological target: human Peroxisome Proliferator-activated Receptor alpha (PPARa), PPARA (gene 5465) (UniProt Q07869); assay: ATG_PPARa_TRANS: Attagene TRANS-FACTORIAL HepG2 Assay for human Peroxisome Proliferator-activated Receptor alpha (PPARa) (AID 2283001; active = hit-call score of the fitted dose curve at least 0.9, where 1 is the maximum;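 for AC50: potency for gain of reporter signal over DMSO so agonist or activator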)
Sequence of human Peroxisome Proliferator-activated Receptor alpha (PPARa), PPARA (gene 5465) (Q07869 whole entry, looked up, the tested form may be a part): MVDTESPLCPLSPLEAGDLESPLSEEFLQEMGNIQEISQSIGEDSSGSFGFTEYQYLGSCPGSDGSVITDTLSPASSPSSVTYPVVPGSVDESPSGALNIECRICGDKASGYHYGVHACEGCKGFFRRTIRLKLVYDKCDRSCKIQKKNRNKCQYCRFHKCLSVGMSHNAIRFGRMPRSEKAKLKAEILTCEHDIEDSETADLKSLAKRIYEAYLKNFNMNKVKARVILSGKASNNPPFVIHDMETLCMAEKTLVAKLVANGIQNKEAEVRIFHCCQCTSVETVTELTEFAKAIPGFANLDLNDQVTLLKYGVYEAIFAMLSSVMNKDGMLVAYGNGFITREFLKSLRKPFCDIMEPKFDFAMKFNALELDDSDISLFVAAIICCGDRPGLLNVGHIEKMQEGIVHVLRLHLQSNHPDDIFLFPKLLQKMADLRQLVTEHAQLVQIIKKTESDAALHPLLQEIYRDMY
Procedure, shortened: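 Transfected HepG2 cells treated with test chemical for 24 h. RNA isolated, reverse-transcribed with oligo(dT), PCR-amplified, FAM-labelled and HpaI-digested. Fragments sized by capillary electrophoresis; gain-of-signal fit relative to DMSO.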

[18] = biological target: Retinoic acid receptor RXR-alpha (Homo sapiens) (UniProt P19793); assay: ATG_RXRa_TRANS: Attagene TRANS-FACTORIAL HepG2 Assay for human Retinoid X Receptor alpha (RXRa) (AID 2283012; active = hit-call score of the fitted dose curve at least 0.9, where 1 is the maximum)
Sequence of Retinoic acid receptor RXR-alpha (Homo sapiens) (P19793 whole entry, looked up, the tested form may be a part): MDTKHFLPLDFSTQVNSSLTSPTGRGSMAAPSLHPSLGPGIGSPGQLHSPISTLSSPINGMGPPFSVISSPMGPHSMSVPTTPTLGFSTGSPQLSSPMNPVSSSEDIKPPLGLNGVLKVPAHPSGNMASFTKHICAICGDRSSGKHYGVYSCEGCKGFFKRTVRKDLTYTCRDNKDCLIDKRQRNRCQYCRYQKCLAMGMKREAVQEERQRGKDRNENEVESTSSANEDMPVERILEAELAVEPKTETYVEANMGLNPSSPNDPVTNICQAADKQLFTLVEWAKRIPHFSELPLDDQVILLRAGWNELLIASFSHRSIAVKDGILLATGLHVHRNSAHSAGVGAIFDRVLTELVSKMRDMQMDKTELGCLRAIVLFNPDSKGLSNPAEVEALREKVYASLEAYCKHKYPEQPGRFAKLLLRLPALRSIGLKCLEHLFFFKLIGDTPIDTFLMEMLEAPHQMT
Procedure, shortened: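 Read-out: fluorescent reporter-transcript fragments quantified by capillary electrophoresis after RT-PCR. Transiently transfected HepG2 cells carrying GAL4-UAS reporters and NR-GAL4 chimeras were exposed to chemical for 24 h; activity scored as increase over DMSO.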

[19] = TOX21_p53_BLA_p5_viability: Viability Assessment in the Tox21 HCT-116 p53 Agonism Beta-lactamase Assay, Phase 5 (AID 2283600; active = hit-call score of the fitted dose curve at least 0.9, where 1 is the maximum)
Procedure, shortened: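 Workflow: seed 4000 cells per well, wait 5 h, add compounds (DMSO, 217-fold dilution), incubate 16 h, load CCF4-AM 2 h, add CellTiter-Glo, read luminescence after 30 min.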

[20] = ATG_GLI_CIS: Attagene CIS-FACTORIAL HepG2 Assay for human Zinc Finger Protein GLI1 (AID 2282945); settings: HepG2, Attagene cis-factorial reporter mRNA, GLI element; actives raise or lower the signal
Procedure, shortened: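 Bidirectional curve fits relative to DMSO, using reporter mRNA levels from RT-PCR plus capillary electrophoresis. Cells were HepG2 transiently carrying cis-regulated reporter constructs, harvested 24 h after dosing.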

Measured: AC50

CC(C)COP(=O)(OCC(C)C)OCC(C)C
inactive: [3] | [6] | [7] | [8] | [9] | [11]
active: [1] 57.9 µM | [2] 73.3 µM | [4] 2.21 µM | [5] 128 µM | [10] 1.52 µM

[CH3][Sn]([CH3])([Cl])[Cl]
inactive: [1] | [2] | [12] | [4] | [5] | [13] | [6] | [14] | [15] | [9] | [10] | [11]

N#CCCCl
inactive: [1] | [3] | [12] | [13] | [6] | [16] | [8] | [9] | [17] | [10] | [18] | [11] | [19]

CC(C)(C)C(O)C(Oc1ccc(-c2ccccc2)cc1)n1cncn1 (stereo not drawn)
inactive: [2] | [20] | [3] | [12] | [5] | [14] | [16] | [8] | [18] | [11]
active: [1] 57.3 µM | [4] 1.29 µM | [13] 12.7 µM | [6] 51.8 µM | [15] 53.9 µM | [10] 1.78 µM

NNc1ccccc1
active: [10] 36.6 µM
inactive: [1] | [20] | [12] | [13] | [6] | [7] | [8] | [15] | [17] | [18] | [11]

CCCOC(=O)c1ccccc1C(=O)OCCC
active: [10] 70.3 µM | [11] 76.1 µM
inactive: [2] | [5] | [6] | [7] | [14] | [15] | [9] | [17] | [19]

O=[N+]([O-])c1cc(C(F)(F)F)c(Cl)c([N+](=O)[O-])c1Cl
inactive: [2] | [20] | [3] | [4] | [5] | [13] | [7] | [8] | [9] | [10]
active: [6] 5.54 µM | [17] 52.5 µM | [19] 46.1 µM

Cc1ncc(C[n+]2csc(CCO)c2C)c(N)n1
inactive: [20] | [12] | [5] | [13] | [7] | [14] | [16] | [15] | [19]

O=C=Nc1ccccc1
inactive: [12] | [6] | [7] | [14] | [16] | [9] | [18]

CC(C)(C)C(=O)CCl
active: [1] 55.2 µM | [15] 135 µM
inactive: [20] | [3] | [5] | [13] | [6] | [7] | [14] | [17] | [10] | [18] | [11] | [19]

C=CC(=O)OCC(CC)CCCC (stereo not drawn)
inactive: [20] | [3] | [12] | [4] | [5] | [13] | [7] | [14] | [16] | [15] | [17] | [10] | [18] | [11] | [19]
